HepG2 tox-1: counter-screen for TGF-b inhibitors: cytotoxicity in HepG2 cells | HepG2 CAGA-GFP viability, ATP luminescence, 18 h | Potency, µM (series often up to 46.1 µM), without a hit: top-dose activity change, negative = cytotoxicity, usual class: cytotoxic | actives 0.76% (n = 410,000) | AID 588856; note: potency is the fitted concentration of half-maximal effect
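HepG2 CAGA-GFP cells (1000/well, DMEM with 1% FBS) received compound, then TGF-beta at 500 pg/mL final, and were incubated 18 hours at 37 degrees C. Viability was read by CellTiter-Glo luminescence. Media-only wells were set as complete cell-killing and DMSO as no toxicity.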
Six1-Eya2 inh: Six1/Eya2 interaction inhibition; Q15475+O00167; AlphaScreen GST-Six1/His-Eya2 binding, biochemical; active compounds read low; activity change, % (concentration not given with the values); actives 0.56% (n = 360,000); in the data active = activity change below about -65%; inconclusive = mostly about -30% to -63%; note: % is set by controls: 0 for no effect and ±100 for the full control effect
Target sequence (O00167 whole entry, looked up): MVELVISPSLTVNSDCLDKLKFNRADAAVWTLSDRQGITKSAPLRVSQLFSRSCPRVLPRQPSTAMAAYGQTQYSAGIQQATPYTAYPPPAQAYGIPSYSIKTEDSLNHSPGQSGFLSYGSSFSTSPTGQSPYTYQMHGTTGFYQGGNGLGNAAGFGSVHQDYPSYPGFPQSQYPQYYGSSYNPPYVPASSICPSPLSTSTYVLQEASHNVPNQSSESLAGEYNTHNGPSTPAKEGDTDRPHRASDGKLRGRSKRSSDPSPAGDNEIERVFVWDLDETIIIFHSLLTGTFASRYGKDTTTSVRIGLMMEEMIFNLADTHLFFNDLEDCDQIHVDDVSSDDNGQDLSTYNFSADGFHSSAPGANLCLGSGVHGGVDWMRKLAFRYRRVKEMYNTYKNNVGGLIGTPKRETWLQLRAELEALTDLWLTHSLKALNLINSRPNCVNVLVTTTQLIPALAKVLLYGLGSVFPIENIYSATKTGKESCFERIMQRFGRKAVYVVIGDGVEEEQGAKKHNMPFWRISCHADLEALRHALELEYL
Target sequence (Q15475 whole entry, looked up): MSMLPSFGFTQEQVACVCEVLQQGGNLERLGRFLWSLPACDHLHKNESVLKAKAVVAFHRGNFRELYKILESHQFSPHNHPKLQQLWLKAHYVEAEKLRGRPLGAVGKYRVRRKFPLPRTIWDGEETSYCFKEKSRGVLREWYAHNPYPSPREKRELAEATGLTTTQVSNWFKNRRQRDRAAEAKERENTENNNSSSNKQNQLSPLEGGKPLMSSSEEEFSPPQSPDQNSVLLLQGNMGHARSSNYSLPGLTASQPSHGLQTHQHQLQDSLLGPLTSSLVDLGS
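GST-Six1 + His-Eya2 (5X stock: 250/500 nM); Tris pH 8.0, 300 mM NaCl, 0.05% BSA, 0.02% Tween 20; GSH donor/Ni acceptor beads; 1 h 37 °C dark; AlphaScreen readout.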
ATXN2 expr inh: inhibitors of ATXN2 expression | HEK-293 ATXN2-luciferase reporter, luminescence, 24 h | Potency, µM (top dose mostly 57 µM), for inactives: top-dose activity change, negative = inhibition, actives largely listed as inhibitors | actives 0.72% (n = 360,000); note: potency is the fitted concentration of half-maximal effect; % is set by controls: 0 for no effect and ±100 for the full control effect; nearly all actives have a fitted effect of over 55% in size
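ATXN2-luciferase reporter cells (luciferase flanked by upstream and downstream ATXN2 gene portions) were treated 24 h at 37 °C with compounds at up to 57 uM. SteadyGlo luminescence gave expression; GF-AFC fluorescence gave viability.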
CtBP-E1A blk: CtBP/E1A binding inhibition; AlphaScreen GST-E1A/His-CtBP binding, 1536-well; active compounds read low; activity change, % (concentration not given with the values); actives 0.49% (n = 340,000); AID 651724; in the data active = activity change below about -65%; inconclusive = mostly about -30% to -63%; note: % is set by controls: 0 for no effect and ±100 for the full control effect
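Protein mix (5X: 125 nM each GST-E1A, His-CtBP) was incubated with pinned compound 2 h at 37 deg C in dark, in 50 mM Tris pH 8.0 buffer with 300 mM NaCl. Glutathione donor and nickel acceptor beads followed; AlphaScreen signal read after 1 h.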
TGFb SMAD3 inh: blocks TGF-b signaling. Potency, µM (series often up to 46.1 µM), without a hit: top-dose activity, negative = inhibition, most hits filed as inhibitors. actives 1.2% (n = 410,000). AID 588855. HepG2 CAGA-GFP TGF-b/SMAD3 reporter, GFP fluorescence, 18 h; TGF-beta stimulated, 500 pg/mL final; note: potency is the fitted concentration of half-maximal effect; % is set by controls: 0 for no effect and ±100 for the full control effect; nearly all actives have a fitted effect of over 65% in size
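Smad-responsive CAGA-GFP expression was quantified in HEPG2 cells exposed to compounds and 500 pg/mL final TGF-beta for 18 h at 37 degrees C; unstimulated wells defined full inhibition.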
S2 tox: reduces viability in counter-screen for ATXN expression inhibitors; S2 cells (HEK-293 line with an ATXN2-luciferase reporter) viability, CellTiter-Fluor protease fluorescence, 24 h; Potency, µM (highest dose often 56.7 µM), usual class: cytotoxic; actives 0.49% (n = 400,000); AID 651635; note: potency is the fitted concentration of half-maximal effect; nearly all actives have a fitted effect of over 40% in size
TGFb CAGA inh: TGF-b pathway inhibition, cherry-pick retest | shares compounds with TGFb SMAD3 inh | HepG2 CAGA-GFP TGF-b reporter, GFP fluorescence, 18 h; cells stimulated with TGF-beta, 500 pg/mL | Potency, µM (highest dose often 46.1 µM), without a hit: at the top dose activity, negative = inhibition, hits mostly inhibitors | actives 63% (n = 1,600) | AID 720534; note: potency is the fitted concentration of half-maximal effect; % is set by controls: 0 for no effect and ±100 for the full control effect; nearly all actives have a fitted effect of over 65% in size
HepG2 tox-2: counter-screen for TGF-b inhibitors: cytotoxicity in HepG2 cells. HepG2 CAGA-GFP viability, ATP luminescence, 18 h; cells stimulated with TGF-beta, 500 pg/mL. shares compounds with TGFb SMAD3 inh. Potency, µM (highest dose often 46.1 µM), for inactives: top-dose activity, negative = cytotoxicity, actives largely listed as inhibitors. actives 27% (n = 1,600). AID 720535; note: potency is the fitted concentration of half-maximal effect; % is set by controls: 0 for no effect and ±100 for the full control effect; nearly all actives have a fitted effect of over 70% in size
CCL64 TGFb inh: TGF-b inhibition, CCL64 orthogonal assay. AID 720536. actives 41% (n = 1,600). shares compounds with TGFb SMAD3 inh. Potency, µM (series often up to 46.1 µM), for inactives: top-dose activity, negative = inhibition, most hits filed as inhibitors. CCL64 CAGA-GFP reporter, TGF-b stimulated, GFP fluorescence, 18 h; note: potency is the fitted concentration of half-maximal effect; nearly all actives have a fitted effect of over 65% in size
COP TGFb inh: validation of TGF-b inhibitors in HepG2 COP promoter reporter; HepG2 COP-GFP TGF-b reporter, GFP fluorescence, 18 h; cells stimulated by added recombinant TGF-beta; actives 3% (n = 1,600); Potency, µM (highest dose often 46.1 µM), for the others: at the highest dose activity, negative = inhibition, hits mostly inhibitors; shares compounds with TGFb SMAD3 inh; note: potency is the fitted concentration of half-maximal effect; nearly all actives have a fitted effect of over 70% in size
SK-N-SH 3D tox: kills SK-N-SH neuroblastoma spheroids in orthogonal 3D test; actives 70% (n = 65); shares compounds with ATXN2 expr inh; Potency, µM (titrated, usually from 30.7 µM), hits mostly inhibitors; SK-N-SH 3D spheroid viability, PI/Hoechst imaging, 72 h
SJ-GBM2 3D tox: SJ-GBM2 spheroid viability loss, orthogonal 3D screen; SJ-GBM2 3D spheroid viability, PI/Hoechst imaging, 72 h; AID 1347136; shares compounds with ATXN2 expr inh; actives 80% (n = 65); Potency, µM (highest dose often 30.7 µM), hits mostly inhibitors
Daoy 3D tox: Daoy 3D spheroid viability loss; shares compounds with ATXN2 expr inh; Daoy 3D spheroid viability, PI/Hoechst imaging, 72 h; Potency, µM (titrated, usually from 30.7 µM), actives largely listed as inhibitors; actives 50% (n = 65); AID 1347137
TC32 3D casp: TC32 spheroid caspase-3/7 activation, orthogonal screen; shares compounds with ATXN2 expr inh; AID 1347138; actives 30% (n = 65); Potency, µM (series often up to 30.7 µM), actives largely listed as inhibitors; TC32 3D spheroids, caspase-3/7 fluorescence imaging, 24 h
TC32 spheroid: kills TC32 spheroids in orthogonal 3D test | shares compounds with ATXN2 expr inh | TC32 3D spheroid viability, PI/Hoechst imaging, 72 h | Potency, µM (highest dose often 30.7 µM), most hits filed as inhibitors | actives 60% (n = 65)
MG63 3D tox: kills MG-63 (6-TG R) spheroids in orthogonal 3D test | actives 50% (n = 65) | shares compounds with ATXN2 expr inh | MG-63 (6-TG R) 3D spheroid viability, PI/Hoechst imaging, 72 h | Potency, µM (highest dose often 30.7 µM), hits mostly inhibitors
RD spheroid: kills RD rhabdomyosarcoma spheroids in orthogonal 3D test | shares compounds with ATXN2 expr inh | RD rhabdomyosarcoma 3D spheroid viability, PI/Hoechst imaging, 72 h | Potency, µM (series often up to 30.7 µM), usual class: inhibitors | actives 50% (n = 65) | AID 1347141
An asterisk follows results filed as active; i = inactive; u = inconclusive; x = no result given; ! = not confirmed by another sample; [ ] = dose if it differs, or a comment. In the library only some 2.8% were active in any assay of this set; here they are far more common. Unless noted, calls come from the whole dose curve; as a rule, active = well fitted curve in the direction sought with a large enough effect; inconclusive = small, poorly fitted or top-dose-only effect, or another doubt; inactive = no such curve, though single readings can be large; an effect the other way counts as inactive or inconclusive.

SMILES	HepG2 tox-1	Six1-Eya2 inh	ATXN2 expr inh	CtBP-E1A blk	TGFb SMAD3 inh	S2 tox	TGFb CAGA inh	HepG2 tox-2	CCL64 TGFb inh	COP TGFb inh	others
COc1ccc2c3c1O[C@H]1[C@H](O)CC[C@H]4[C@@H](C2)N(C)CC[C@@]341	x	x	3%[116 µM]	x	x	i	x	x	x	x
Cc1sc(NC(=O)Cn2c(=O)oc3ccccc32)nc1-c1ccc(Cl)cc1	-53%	11	u	-4	u	i	x	x	x	x
Cc1cccc(C)c1-n1nnnc1C(c1cc2ccccc2o1)N1CCC(n2c(=O)[nH]c3ccccc32)CC1 (stereo unspecified)	-8%	-21	5.6µM*	-9	7.1µM*	u	5.8µM*	u	5.8µM*	21%
CCOC(=O)c1ccccc1C(=O)OCC	-7%	5	6%	6	40%	i	x	x	x	x
CCOc1ccc(NC(=O)CN(c2ccc(Cl)cc2C)S(=O)(=O)c2ccccc2)cc1	-26%	x	-15%	x	u	i	x	x	x	x
COc1cc(/C=C2\C(=O)NC(=O)N(c3ccccc3)C2=O)cc(OC)c1OC	9%	6	-2%	2	-23%	i	x	x	x	x
COc1cc2c(c(OC)c1OC)-c1ccc(O)cc1[C@@H](NC(C)=O)CC2	11%	7	-13%	7	u	u	u	8%	0.52µM*	u
O=c1[nH]c2ccccc2n1C1CCN(C(c2cccs2)c2nnnn2-c2ccc3c(c2)OCCO3)CC1 (stereo unspecified)	-6%	-13	u	-9	11µM*	u	-83%	-24%	u	54%
CCn1c(O)c(/C=N/NC(=O)c2ccncc2)c(=O)[nH]c1=S	-15%	-17	x	x	u	x	x	x	x	x
Nc1nc(F)nc2c1ncn2[C@@H]1O[C@H](CO)[C@@H](O)[C@@H]1O	-38%	-5	1.7µM*!	2	0.5µM*	i	0.46µM*	0.46µM*	-33%	42%	SK-N-SH 3D tox=0.46µM*;SJ-GBM2 3D tox=0.29µM*;Daoy 3D tox=0.36µM*;TC32 3D casp=3.6µM*;TC32 spheroid=2µM*;MG63 3D tox=0.2µM*;RD spheroid=1.4µM*
Cc1nn(-c2nccs2)c2c1C(=O)CC(C)(C)C2Br (stereo unspecified)	-9%	1	u	5	11µM*	i	13µM*	u	u	34%
COc1ccc(C(c2nnnn2-c2c(C)cccc2C)N2CCC(n3c(=O)[nH]c4ccccc43)CC2)cc1 (stereo unspecified)	-46%	-11	u	-13	u	u	x	x	x	x
Cc1ccc([C@H]2C[C@@H](O)[C@H](n3cc(COC(=O)c4ccccc4)nn3)CN2CC2CCCCC2)cc1	-9%	5	0%	0	0%	i	x	x	x	x
Cc1c(C=O)c2ccccc2n1Cc1ccc(F)cc1	-31%	15	-10%	x	5.6µM*	i	1.3µM*	1.6µM*	10%	-4%
Cc1ccc2oc(-c3ccc(Cl)cc3)c(O)c(=O)c2c1	-17%	x	u	x	u	u	x	x	x	x
COc1ccc(-n2nnnc2C(c2cccs2)N2CCC(n3c(=O)[nH]c4ccccc43)CC2)cc1 (stereo unspecified)	-3%	-12	u	-11	u	u	x	x	x	x
Nc1ccccc1C(=O)OCC(=O)N1CCc2ccccc21	-7%	1	65%	-2	27%	i	x	x	x	x
CCCCOc1ccc(CNC(=O)c2cc3n(n2)CCCN(Cc2ccc(C)cc2)C3=O)cc1	-2%	x	u	x	u	u	x	x	x	x
C[C@]12CC[C@H](O)CC1=CC[C@H]1[C@H]3CCC(=O)[C@@]3(C)CC[C@@H]12	x	x	2%	x	x	x	x	x	x	x
COC(=O)c1cn(S(=O)(=O)c2ccccc2)c2ccccc12	-10%	4	-96%	7	0%	u	x	x	x	x

Bioassay records deposited in PubChem BioAssay by National Center for Advancing Translational Sciences (NCATS).
